# Test results as given in article PMC11208138.
# How the values were obtained:
# Test in all cases: cross-link between two proteins; cross-linking mass spectrometry
# [1] = biological target: PHD finger-like domain-containing protein 5A (UniProt Q7RTV0)
# [2] = biological target: Small nuclear ribonucleoprotein Sm D2 (UniProt P62316)
# [3] = biological target: Splicing factor 3B subunit 5 (UniProt Q9BWJ5)
# THO complex subunit 4 = THO complex subunit 4 (UniProt Q86V81)
# Chain of Small nuclear ribonucleoprotein F, P62306 (P62306 whole entry): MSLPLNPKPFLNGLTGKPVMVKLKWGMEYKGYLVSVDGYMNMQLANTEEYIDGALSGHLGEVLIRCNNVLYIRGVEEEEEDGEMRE
# Chain of Splicing factor 3B subunit 1, O75533 (O75533 whole entry): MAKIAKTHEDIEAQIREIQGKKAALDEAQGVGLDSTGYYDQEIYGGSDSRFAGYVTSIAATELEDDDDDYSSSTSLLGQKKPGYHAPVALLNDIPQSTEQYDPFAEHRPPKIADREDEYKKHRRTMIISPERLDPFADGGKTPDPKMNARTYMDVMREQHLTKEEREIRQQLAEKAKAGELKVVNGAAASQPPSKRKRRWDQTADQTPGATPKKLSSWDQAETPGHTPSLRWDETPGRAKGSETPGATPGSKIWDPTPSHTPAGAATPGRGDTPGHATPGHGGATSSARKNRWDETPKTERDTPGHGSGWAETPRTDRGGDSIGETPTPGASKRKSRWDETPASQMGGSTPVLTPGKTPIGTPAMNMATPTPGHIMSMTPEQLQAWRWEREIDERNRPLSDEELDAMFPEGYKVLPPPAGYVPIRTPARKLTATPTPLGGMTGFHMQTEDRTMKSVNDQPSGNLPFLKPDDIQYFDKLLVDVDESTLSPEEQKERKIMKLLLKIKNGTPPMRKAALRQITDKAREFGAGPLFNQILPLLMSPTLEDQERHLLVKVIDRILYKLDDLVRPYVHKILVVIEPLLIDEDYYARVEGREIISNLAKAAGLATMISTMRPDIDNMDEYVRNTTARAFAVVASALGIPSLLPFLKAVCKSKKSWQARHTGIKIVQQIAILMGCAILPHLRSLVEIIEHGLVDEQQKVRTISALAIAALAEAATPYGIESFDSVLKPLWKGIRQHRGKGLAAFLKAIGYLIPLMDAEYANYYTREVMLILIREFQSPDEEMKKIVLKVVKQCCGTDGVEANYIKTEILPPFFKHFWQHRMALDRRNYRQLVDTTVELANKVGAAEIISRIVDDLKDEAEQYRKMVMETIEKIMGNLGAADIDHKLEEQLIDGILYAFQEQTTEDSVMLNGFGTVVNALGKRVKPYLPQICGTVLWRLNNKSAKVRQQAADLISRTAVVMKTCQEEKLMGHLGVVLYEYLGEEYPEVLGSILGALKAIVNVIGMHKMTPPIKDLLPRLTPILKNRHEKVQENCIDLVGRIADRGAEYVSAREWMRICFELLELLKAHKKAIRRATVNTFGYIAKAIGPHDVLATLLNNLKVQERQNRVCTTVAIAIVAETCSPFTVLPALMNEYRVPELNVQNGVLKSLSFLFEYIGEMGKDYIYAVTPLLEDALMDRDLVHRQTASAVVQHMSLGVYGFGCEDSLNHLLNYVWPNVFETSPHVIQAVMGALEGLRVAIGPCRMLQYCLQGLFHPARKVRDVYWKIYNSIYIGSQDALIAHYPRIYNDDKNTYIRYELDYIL
# Chain of Splicing factor 3B subunit 5 (Q9BWJ5 whole entry): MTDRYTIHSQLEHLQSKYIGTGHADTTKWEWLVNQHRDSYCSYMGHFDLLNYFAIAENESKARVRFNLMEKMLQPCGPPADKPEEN
# Chain of Small nuclear ribonucleoprotein Sm D2 (P62316 whole entry): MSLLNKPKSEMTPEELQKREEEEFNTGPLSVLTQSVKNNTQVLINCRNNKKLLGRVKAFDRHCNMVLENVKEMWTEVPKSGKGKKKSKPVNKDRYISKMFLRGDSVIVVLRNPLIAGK
# Chain of PHD finger-like domain-containing protein 5A (Q7RTV0 whole entry, the tested form may be a part): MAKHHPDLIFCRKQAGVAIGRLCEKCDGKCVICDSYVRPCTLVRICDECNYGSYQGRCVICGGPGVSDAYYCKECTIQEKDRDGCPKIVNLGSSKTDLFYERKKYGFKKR
# Chain of PHD finger-like domain-containing protein 5A, Q7RTV0 (Q7RTV0 whole entry, the tested form may be a part): as above
substance,measurement,setting,value
"Splicing factor 3B subunit 1, O75533",listed as a hit,[1],yes
"Small nuclear ribonucleoprotein F, P62306",listed as a hit,[2],yes
"PHD finger-like domain-containing protein 5A, Q7RTV0",listed as a hit,[3],yes
"Enhancer of rudimentary homolog, P84090",listed as a hit,THO complex subunit 4,yes
